A selection: hits, their analogues and other compounds. The true share with any hit is near 0.49%.
EPAC2 ag = activates human EPAC2 exchange factor. actives 0.079% (n = 360,000). Q8WZA2. EPAC2 activation, biochemical qHTS; response scale: 100% = 6.5 mM cAMP response. Potency, µM (top dose mostly 154 µM), inactives show top-dose activation, most hits filed as activators; note: nearly all actives have a fitted effect of over 50% in size
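Setup: EPAC2 100 nM, labeled Rap1B complex 250 nM, free GDP 50 uM. Compound titrations pinned in, brief spin, 5 min room temperature incubation. Kinetic fluorescence read over 30 min, normalized to 6.5 mM cAMP.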
USP1 inh = USP1/UAF1 (human) deubiquitinase inhibition | O94782 | recombinant USP1/UAF1, Ub-Rhodamine cleavage fluorescence | Potency, µM (titrated, usually from 57.1 µM), without a hit: at the top dose activity change, negative = inhibition, hits mostly inhibitors | actives 0.23% (n = 390,000); note: % is set by controls: 0 for no effect and ±100 for the full control effect; nearly all actives have a fitted effect of over 60% in size
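USP1/UAF1 complex (1 nM) preincubated 15 min at room temperature with compound, then Ub-Rho substrate (150 nM final) added. Kinetic fluorescence at 480/540 nm over 6 reads at 60 s intervals; 50 mM HEPES pH 7.8, 0.5 mM EDTA, 0.1 mg/ml BSA, 1 mM TCEP, 0.01% Tween-20.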
EPAC1 agonist = activates human EPAC1 exchange factor; EPAC1 agonist qHTS, biochemical assay; response scale: 100% = response to 6.5 mM cAMP; AID 720707; O95398; Potency, µM (highest dose often 154 µM), inactives show at the highest dose activation, hits mostly activators; actives 0.073% (n = 360,000); note: nearly all actives have a fitted effect of over 60% in size
Target sequence (O95398 whole entry, looked up): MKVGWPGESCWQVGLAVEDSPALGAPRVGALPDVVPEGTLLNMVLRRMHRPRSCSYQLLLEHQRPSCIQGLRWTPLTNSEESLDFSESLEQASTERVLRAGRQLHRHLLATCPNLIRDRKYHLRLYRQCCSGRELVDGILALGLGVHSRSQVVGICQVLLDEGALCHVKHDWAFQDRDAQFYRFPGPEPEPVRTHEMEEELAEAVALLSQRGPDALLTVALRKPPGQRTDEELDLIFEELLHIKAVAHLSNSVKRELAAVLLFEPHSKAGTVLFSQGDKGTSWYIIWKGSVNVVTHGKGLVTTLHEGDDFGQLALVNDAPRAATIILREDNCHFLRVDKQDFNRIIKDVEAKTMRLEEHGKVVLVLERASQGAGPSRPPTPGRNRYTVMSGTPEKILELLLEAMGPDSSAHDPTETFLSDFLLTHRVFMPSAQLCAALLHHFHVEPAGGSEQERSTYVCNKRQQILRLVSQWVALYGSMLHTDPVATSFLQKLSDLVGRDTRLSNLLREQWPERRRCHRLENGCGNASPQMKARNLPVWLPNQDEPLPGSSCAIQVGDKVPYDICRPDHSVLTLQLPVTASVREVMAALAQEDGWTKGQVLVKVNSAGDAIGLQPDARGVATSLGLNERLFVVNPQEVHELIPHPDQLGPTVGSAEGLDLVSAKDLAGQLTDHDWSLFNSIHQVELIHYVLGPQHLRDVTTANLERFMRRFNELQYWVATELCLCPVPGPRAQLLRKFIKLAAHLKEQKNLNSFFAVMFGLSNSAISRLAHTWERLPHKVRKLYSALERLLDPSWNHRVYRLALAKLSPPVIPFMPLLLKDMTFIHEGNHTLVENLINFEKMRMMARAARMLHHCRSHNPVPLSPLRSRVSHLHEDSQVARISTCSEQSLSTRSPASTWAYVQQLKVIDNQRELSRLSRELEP
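Nucleotide exchange assay: 100 nM EPAC1 with 250 nM Rap1B loaded with BODIPY-GDP and 50 uM GDP, room temperature. Fluorescence (480/540 nm) read every 5 min for 30 min; signal change normalized to 6.5 mM cAMP as full agonist.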
EPAC1 antag = EPAC1 (human) antagonism. O95398. EPAC1 GEF assay, Rap1b-BODIPY-GDP exchange fluorescence. Potency, µM (titrated, usually from 115 µM), inactives show at the highest dose activity change, negative = inhibition, actives largely listed as inhibitors. actives 0.14% (n = 360,000). AID 720709;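 note: plate controls were vehicle for no effect and positive control for full effect; nearly all actives have a fitted effect of over 50% in size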
EPAC2 antag = blocks human EPAC2 exchange factor; Q8WZA2; Potency, µM (doses to about 114 µM), inactives show at the top dose activity, negative = inhibition, actives largely listed as inhibitors; AID 720708; EPAC2 GEF exchange of Rap1B-BODIPY-GDP, fluorescence; actives 0.18% (n = 360,000); note: % is set by controls: 0 for no effect and ±100 for the full control effect; nearly all actives have a fitted effect of over 45% in size
* marks the source's active call; other numbers are inactive results; i = inactive; ? = inconclusive; . = not tested or not shown. Calls come from the whole dose curve; as a rule, active = well fitted curve in the direction sought with a large enough effect; inconclusive = small, poorly fitted or top-dose-only effect, or another doubt; inactive = no such curve, though single readings can be large; an effect the other way counts as inactive or inconclusive. Potency is the fitted concentration of half-maximal effect.

SMILES | EPAC2 ag | USP1 inh | EPAC1 agonist | EPAC1 antag | EPAC2 antag
CCOC(=O)Nc1ccc(C)cc1NC(=O)OCC | 6.5% | -13.9% | -4.4% | 4.8% | 7.4%
C=CCN1C(=O)/C(=C/c2ccc(OCC(=O)O)cc2)S/C1=N/c1nccs1 | -26.4% | -6.4% | -9.2% | 6.3% | 50.1µM*
C#CCOCCOCCOCCNc1nc(N2CCN(C(=O)CCCCCCCCCCNC(=O)Cn3cc(CCCCCN)nn3)CC2)nc(N2CCN(C(=O)CCCCCCCCCCNC(=O)Cn3cc(C[C@@H](C)O)nn3)CC2)n1 | ? | ? | 22.8% | 35.5µM* | ?
O=c1oc2ccccc2nc1/C=C(O)/C=C\c1ccccc1 | 63.1µM* | ? | 5.3% | -4.9% | 27.2%
Cc1ccc(NC2=C(Cl)C(=O)c3ccccc3C2=O)cc1 | -15.2% | -23.3% | 4.2% | 9.5% | 11.6%
COc1ccc2nc(N3CCCCC3)c(C#N)cc2c1 | 18.2% | -4.3% | 14.9% | -6.8% | -27.7%
O=C(c1ccco1)N(CCC(c1ccccc1)c1ccco1)Cc1ccco1 (stereo not given) | -2.4% | ? | 7.5% | ? | -14.7%
N#C/C(=C\c1ccc(N2CCOCC2)o1)c1nc2ccccc2[nH]1 | 50.1µM* | 25.1µM* | 63.1µM* | -16.8% | 5.6%
CCN(CC)S(=O)(=O)c1ccc(C(=O)NCCSc2c(-c3ccc(C)cc3)[nH]c3ccccc23)cc1 | . | -24.1% | . | . | .
CCN(CC)c1ccc2cc(-c3nc(-c4cc(OC)c(OC)c(OC)c4)no3)c(=O)oc2c1 | . | 39.8µM* | . | . | .
CC1=Nc2cc(C(=O)NCCc3ccc(Cl)cc3)ccc2Sc2ccc(C)cc21 | . | -17.8% | . | . | .
N#C/C(=C/c1ccc(N2CCOCC2)o1)c1ccc(Cl)cc1 | -88.3% | 28.2µM* | 17.6% | 3.3% | 21.1%
CCOC(=O)c1cc(C)n(CC2CCC(C(=O)Nc3ccc(Cl)cc3)CC2)c1C (stereo not given) | . | -22.8% | . | . | .
C/C(=N\NS(=O)(=O)c1ccccc1)c1cc(Cl)cc(Cl)c1O | 3.9% | -8.6% | -10.7% | 17.8µM* | ?
CCC1=NN(C(=O)c2ccc(Br)cc2)C(O)(c2ccccc2)C1 (stereo not given) | 1.1% | -6.3% | 112µM* | 87.6% | -7.3%
O=C(c1ccc2c(c1)N(Cc1cccc(Cl)c1)C(=O)c1ccccc1S2(=O)=O)N1CCC(Cc2ccccc2)CC1 | . | 11.1% | . | . | .
CCOC(=O)Nc1ccc(NCc2ccc(F)cc2)nc1N | 9.6% | 22.4µM* | 13.8% | ? | ?
COc1cc2nc(N3CCN(c4cc(C)ccc4C)CC3)nc(N)c2cc1OC | 26.3% | -22.4% | 12.9% | -21.3% | -6.3%
COc1ccccc1NS(=O)(=O)c1ccc(OC)c(OC)c1 | 1.4% | -12.5% | 0.0% | -8.4% | 4.2%
COc1ccc(C)cc1N(C)C(=O)c1sc2nc3n(c(=O)c2c1C)CCCCC3 | . | -16.2% | . | . | .
COc1ccccc1C1Nc2c(sc3nc(C)cc(C)c23)C(=O)N1c1ccccc1 (stereo not given) | . | -28.2% | . | . | .
CSc1nc(N(C)CCO)c2sc3nc(-c4ccco4)c4c(c3c2n1)CCC4 | 24.8% | ? | -2.6% | 44.7µM* | -14.4%
O=C1Cc2ccccc2C(=O)N1 | 19.9% | . | 9.0% | 56.2µM* | ?
Cc1ccc(S(=O)(=O)N2[C@@H](c3ccc(Cl)cc3)C(C(=O)O)=CC[C@H]2c2ccc(C(C)C)cc2)cc1 | -7.3% | -12.9% | -13.0% | 50.1µM* | ?
O=C1NC(=S)S/C1=C\C=C\c1ccc([N+](=O)[O-])o1 | -11.5% | -23.8% | 0.0% | 56.2µM* | 50.1µM*
SMILES | EPAC2 ag | USP1 inh | EPAC1 agonist | EPAC1 antag | EPAC2 antag
Cn1c(=O)cc(Nc2ccccc2)[nH]c1=O | -0.1% | -16.1% | 10.4% | -4.2% | 0.8%
Cc1cc2oc(=O)c(CC(=O)NCCc3ccccc3F)c(C)c2c2occ(C(C)(C)C)c12 | . | -9.6% | . | . | .
C#CCOCCOCCOCCNc1nc(N2CCN(C(=O)CCCCCCCCCCNC(=O)[C@@H](CCSC)n3cc(CCO)nn3)CC2)nc(N2CCN(C(=O)CCCCCCCCCCNC(=O)[C@H]([C@@H](C)CC)n3cc(CCCCCN)nn3)CC2)n1 | ? | ? | ? | 44.7µM* | ?
Cc1sc2ncn(CC(=O)N3CCN(c4ccccc4F)CC3)c(=O)c2c1S(=O)(=O)N1CCC(C)CC1 | . | 0.2% | . | . | .
CCCn1nc([N+](=O)[O-])c(C(C#N)c2nc3ccccc3o2)c(Cl)c1=O (stereo not given) | -28.2% | -25.5% | -10.2% | -16.9% | 56.2µM*
COc1cc(/C=C2\COC/C(=C\c3ccc(O)c(OC)c3)C2=O)ccc1O | 7.4% | -22.2% | 3.4% | 89.1µM* | -13.1%
NS(=O)(=O)c1ccc(NC(=O)Cc2c(F)cccc2Cl)cc1 | -2.0% | -3.3% | 1.0% | -18.1% | 28.2µM*
C=CCSc1nc(-c2ccc(OC)cc2)c(C#N)c(=O)n1CC=C | -3.4% | ? | -3.7% | -7.5% | 39.8µM*
N#Cc1c(NC(=O)CS(=O)(=O)c2ccc(Cl)cc2)sc2c1CCCCC2 | . | -9.0% | . | . | .
COc1ccc(C2CC(=O)Nc3c2c(=O)n(C)c2nc4ccccc4n32)cc1 (stereo not given) | . | -30.5% | . | . | .
COc1ccc(CCNC(=O)c2ccc3c(c2)CCN3S(=O)(=O)c2ccc(Cl)cc2)cc1 | . | -1.5% | . | . | .
O=C(NC1CCCC1)c1ccc2c(c1)N(Cc1c(F)cccc1Cl)C(=O)c1ccccc1S2 | . | -26.1% | . | . | .
O=C1c2cccc3cc([N+](=O)[O-])cc(c23)C(=O)N1CCN1CCCC1 | 3.2% | -16.6% | 3.4% | 7.4% | -14.0%
Oc1[nH]c2ccc(Br)cc2c1N=Nc1ccc(F)cc1 | -170.0% | ? | -129.4% | ? | 70.8µM*
C#CCOCCOCCOCCNc1nc(N2CCN(C(=O)CCCCCCCCCCNC(=O)[C@@H](CCSC)n3cc(CCO)nn3)CC2)nc(N2CCN(C(=O)CCCCCCCCCCNC(=O)[C@H]([C@@H](C)CC)n3cc(CCCCN=C(N)N)nn3)CC2)n1 | -25.2% | ? | 2.6% | ? | ?
O=C1NC(=O)C(=Cc2ccccc2[N+](=O)[O-])S1 | 11.4% | ? | 4.7% | 50.1µM* | 79.4µM*
COc1cccc(-n2c(=O)c3sc4ccccc4c3n(CC(=O)Nc3ccccc3OC)c2=O)c1 | . | -8.7% | . | . | .
